# This is part of a sample that, as a whole, favours compounds with a hit. Of some 79,000 tested, about 15% had one in any assay. A number with no mark means an inactive call. Activity calls are given as the source filed them. No stated cut-off is given here; in the data, active means growth inhibition above about 70%; inactive means the rest.
# Legend:
# [1] = NCI Yeast Anticancer Drug Screen. Data for the rad50 strain (AID 155);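 further: 0% = growth of vehicle-only cultures of the same strain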; conditions: S. cerevisiae rad50 strain growth inhibition; at 50.0 µM; active compounds read high
# How it was run: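 DNA repair mutant yeast, compound exposure, growth read-out; inhibition is taken relative to vehicle.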
# [2] = NCI Yeast Anticancer Drug Screen. Data for the sgs1 mgt1 strain (AID 161);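 further: 0% = growth of cultures given vehicle only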; conditions: S. cerevisiae sgs1 mgt1 strain, at 50.0 µM, active compounds read high
# How it was run: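 Mutant yeast exposed to compound; growth scored against vehicle-only wells.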
# [3] = NCI Yeast Anticancer Drug Screen. Data for the bub3 strain (AID 167); conditions: S. cerevisiae bub3 mutant strain, at 50.0 µM, active compounds read high
# How it was run: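 In this screen, a yeast mutant lacking normal mitotic checkpoint function is challenged with compound. Relative growth versus vehicle gives the inhibition value.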
# [4] = NCI Yeast Anticancer Drug Screen. Data for the mlh1 rad18 strain (AID 175); conditions: S. cerevisiae mlh1 rad18 strain growth inhibition; at 50.0 µM; active compounds read high
# How it was run: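 Inhibition values reflect reduced growth of mutant yeast versus vehicle-treated controls following compound exposure; the mutations affect DNA damage repair.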
# [5] = NCI Yeast Anticancer Drug Screen. Data for the mec2-1 strain (AID 157); conditions: S. cerevisiae mec2-1 strain, at 50.0 µM, active compounds read high
# How it was run: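 Each compound was tested on mec2-1 yeast, a strain altered in DNA damage repair or cell cycle control. Growth inhibition is reported relative to vehicle.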
# [6] = NCI Yeast Anticancer Drug Screen. Data for the cln2 rad14 strain (AID 165);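 further: 0% = growth equal to vehicle treated cultures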; conditions: S. cerevisiae cln2 rad14 strain, at 50.0 µM, active compounds read high
# How it was run: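 Test compounds were added to cln2 rad14 yeast cultures; inhibition of growth was then determined by comparison with vehicle treatment.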
smiles,measurement,setting,value
CC(C)O/N=C/c1cc(NC(=S)OC(C)C)ccc1Cl,growth inhibition,[1],2.35%
same,growth inhibition,[2],11.1%
same,growth inhibition,[3],-10.9%
same,growth inhibition,[4],-57.5%
CC1=NN(c2ccccc2)C(=O)C1C(=O)c1ccccc1 (stereo not drawn),growth inhibition,[1],22.2%
same,growth inhibition,[5],-3.65%
same,growth inhibition,[4],14%
Fc1ccccc1Nc1n[nH]c(=S)s1,growth inhibition,[1],55.9%
same,growth inhibition,[5],56.7%
same,growth inhibition,[4],38.8%
Cc1cc(S(=O)(=O)O)c(NC(=O)c2oc3cc(O)ccc3c(=O)c2C)cc1Cl,growth inhibition,[1],-9.4%
same,growth inhibition,[2],3.9%
same,growth inhibition,[6],9.5%
same,growth inhibition,[3],-8.35%
O=C(O)c1cn(C2CC2)c2cc(N3CCNCC3)c(F)cc2c1=O,growth inhibition,[5],-6.4%
same,growth inhibition,[2],-13.1%
same,growth inhibition,[3],-19.5%
same,growth inhibition,[4],-0.35%
CCC(c1ccc(N(C)C)cc1)C1NC(=S)NC1=O (stereo not drawn),growth inhibition,[5],-27.8%
same,growth inhibition,[6],0.85%
same,growth inhibition,[3],11.8%
same,growth inhibition,[4],-9.55%
C(=N\n1cnnc1)/c1ccc2c(c1)CCC2,growth inhibition,[5],-34.5%
same,growth inhibition,[4],-20.4%
Fc1ccc(Nc2nc(Cl)c3[nH]cnc3n2)cc1Cl,growth inhibition,[5],1.45%
same,growth inhibition,[2],27.6%
same,growth inhibition,[6],7.6%
same,growth inhibition,[4],-28.7%
CCOC(=O)/C=C(\C)Nc1ccc(F)cc1,growth inhibition,[5],-17.6%
same,growth inhibition,[4],14.2%
CC/C(=C\c1cccc([N+](=O)[O-])c1)C(=O)O,growth inhibition,[1],-9.65%
same,growth inhibition,[4],-5.55%
Cn1c(=S)sc2ccc3ccccc3c21,growth inhibition,[5],-11.1%
same,growth inhibition,[4],-25.9%
O=C(/C=C(\[O-])c1ccccc1)CCCCCCC(=O)/C=C(\[O-])c1ccccc1.O=C(/C=C(\[O-])c1ccccc1)CCCCCCC(=O)/C=C(\[O-])c1ccccc1.O=C(/C=C(\[O-])c1ccccc1)CCCCCCC(=O)/C=C(\[O-])c1ccccc1.[Nd+3].[Nd+3],growth inhibition,[5],22.5%
same,growth inhibition,[2],30.1%
same,growth inhibition,[3],31.2%
same,growth inhibition,[4],22.1%
COC(=O)C(C)CN1CC(C)OC(C)C1 (stereo not drawn),growth inhibition,[1],-25.2%
same,growth inhibition,[4],-13.2%
O=Cc1ccc2c(c1Cl)C(=O)c1ccccc1C2=O,growth inhibition,[5],43.2%
same,growth inhibition,[4],68.3%
C=CC(COC(=O)C(C)(C)OC(C)=O)c1ccc(OC(=O)C(C)C)c(OC)c1 (stereo not drawn),growth inhibition,[5],-2.75%
same,growth inhibition,[2],20.4%
same,growth inhibition,[6],-12.3%
same,growth inhibition,[3],-9%
same,growth inhibition,[4],-76.1%
CC1CC(C)(C)N=C(Cc2ccccc2)O1 (stereo not drawn),growth inhibition,[1],-26.6%
same,growth inhibition,[4],2.05%
NC1N=C(c2ccc(Cl)cc2)C2=C(N1)c1ccccc1CC2 (stereo not drawn),growth inhibition,[5],0.9%
same,growth inhibition,[2],-0.75%
same,growth inhibition,[3],18.9%
COc1c(OC)c(OC)c2c(c1OC)c(=O)c1ccccc1n2C,growth inhibition,[5],22.9%
same,growth inhibition,[2],30.8%
same,growth inhibition,[6],18.8%
same,growth inhibition,[3],14.4%
CC(=O)CC1CCCC(CC(C)=O)N1C (stereo not drawn),growth inhibition,[5],-19.2%
same,growth inhibition,[4],0.2%
COc1ccc(/C(C#N)=C2C=C(Cl)/C(=N/O)C=C/2Cl)cc1,growth inhibition,[1],-6.55%
same,growth inhibition,[4],-19.2%
O=C(/C(=N/N=C\c1ccc([N+](=O)[O-])cc1)c1ccccc1)c1ccccc1,growth inhibition,[5],-18.4%
same,growth inhibition,[4],-1.25%
CC[n+]1c(C)n(Cc2ccc(C(=O)O)cc2)c2cc(F)ccc21,growth inhibition,[5],-14.7%
same,growth inhibition,[4],27.9%
COC(=O)c1ccc(NC(=O)O/N=C(\Cl)C(C)C)cc1,growth inhibition,[5],-20.7%
same,growth inhibition,[2],59.7%
same,growth inhibition,[6],8.85%
same,growth inhibition,[4],0.75%
C=CCCCCCCCCC(=O)Cl,growth inhibition,[1],33.9%
same,growth inhibition,[4],11.1%
CCOC(=O)C(C)Oc1ccccc1[N+](=O)[O-] (stereo not drawn),growth inhibition,[1],-24.6%
same,growth inhibition,[4],-15.8%
COc1cc(/C=N/N2CCCCC2)cc(OC)c1OC,growth inhibition,[1],-19%
same,growth inhibition,[4],-21.8%
COc1cc(/C=N/NC(=O)c2ccncc2)cc(OC)c1OC,growth inhibition,[1],-14.2%
same,growth inhibition,[4],-16.5%
CC(C)=CCc1cc(C2COc3cc4c(c(O)c3C2=O)C=CC(C)(C)O4)c(O)cc1O (stereo not drawn),growth inhibition,[5],93% (active)
same,growth inhibition,[2],92% (active)
same,growth inhibition,[6],90.9% (active)
same,growth inhibition,[3],91.6% (active)
same,growth inhibition,[4],88% (active)
C=CCNC(=S)N/N=C\c1cc(OC)c(OC)c(OC)c1,growth inhibition,[1],-18.8%
same,growth inhibition,[4],-34.6%

# — PubChem BioAssay (NCI)
